Compound activity: PubChem BioAssay, National Center for Advancing Translational Sciences (NCATS)
D2 PAM-1: potentiates the human D2 dopamine receptor allosterically; 360,000 compounds, 0.23% hits; P14416; DiscoveRx D2 beta-arrestin cells, luminescence, 90 min; 100% = 57 uM dopamine signal; potentiation, % (no concentration beside the values); in the data active = potentiation above about 50%; inconclusive = mostly about 30% to 49%
Target sequence (P14416 whole entry, looked up): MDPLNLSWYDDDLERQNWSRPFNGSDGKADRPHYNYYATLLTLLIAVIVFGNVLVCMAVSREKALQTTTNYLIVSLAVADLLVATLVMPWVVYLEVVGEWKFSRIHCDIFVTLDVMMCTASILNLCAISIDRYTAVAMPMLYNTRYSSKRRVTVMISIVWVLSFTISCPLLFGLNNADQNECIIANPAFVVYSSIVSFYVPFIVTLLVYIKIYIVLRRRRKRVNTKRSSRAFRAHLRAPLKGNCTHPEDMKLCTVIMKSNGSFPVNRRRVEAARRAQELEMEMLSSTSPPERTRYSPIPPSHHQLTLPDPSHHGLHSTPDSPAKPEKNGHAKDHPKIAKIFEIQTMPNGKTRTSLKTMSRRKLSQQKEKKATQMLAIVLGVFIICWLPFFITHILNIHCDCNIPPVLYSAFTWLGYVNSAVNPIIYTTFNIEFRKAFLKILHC
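D2 cells co-treated with compound plus 50 nM dopamine (EC20) for 90 min at 37 deg C to detect potentiation. Beta-arrestin recruitment was read as enzyme-fragment luminescence after 1 h at ambient temperature. Full response was set by 57 uM dopamine.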
D2 ag-1: agonists of human D2 dopamine receptor (beta-arrestin). P14416. DiscoveRx PathHunter D2 beta-arrestin, luminescence, 90 min; 100% = 57 uM dopamine signal. activation, % (concentration not given with the values). 360,000 compounds, 0.084% hits; in the data active = activation above about 40%; inconclusive = between about 15% and that limit
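DiscoveRx PathHunter D2 beta-arrestin cells (2,100/well) attached overnight, then compound-stimulated 90 min at 37 C in HBSS/10 mM HEPES/0.1% Tween-20 buffer; beta-galactosidase complementation read by luminescence after 1 h at ambient temperature. Dopamine 57 uM final (EC100) as control.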
D2 PAM-2: positively modulates the human D2 dopamine receptor allosterically. P14416. HEK293 T-REx D2, calcium flux, EC20 dopamine potentiation. potentiation, % at 10 µM. 340,000 compounds, 0.34% hits. AID 485347;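 active = potentiation over 3 SD above the plate norm, cut at about 30% in these data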
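Potentiation of an EC20 dopamine calcium response is measured in a force-coupled, tetracycline-inducible Hek293 Trex D2 line. Compound-only kinetic reads over 180 s flag agonists before dopamine addition.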
D2 ag-2: activates the human D2 dopamine receptor | HEK293 T-REx D2 cells, calcium flux agonist mode | activation, % at 2 µM | 340,000 compounds, 0.53% hits | AID 485358;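 active = activation over 3 SD above normal in the single-dose calcium agonist read, cut at about 30% in these data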
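In this primary screen, compounds producing a positive calcium signal within 180 s of addition to tetracycline-induced, force-coupled HEK293 Trex D2 cells are flagged; cells are dye-loaded with a no-wash calcium kit beforehand.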
D2 antag: antagonists of human D2 dopamine receptor; P14416; HEK293 TREx D2 cells, calcium flux, dopamine EC80; inhibition, % at 10 µM; 340,000 compounds, 2% hits; in the data active = inhibition above about 30%; inactive = below that, where a call was filed
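HEK293 T-REx D2 cells, tet-induced, calcium dye no-wash. Cpd pintool add, 180 s kinetic, then EC80 DA, 180 s kinetic. Ca flux read.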
D3 arrestin ag: activates human D3 dopamine receptor beta-arrestin recruitment | shares compounds with D2 ag-2 | DiscoveRx D3 beta-arrestin cells, luminescence, 90 min | Potency, µM (highest dose often 76.9 µM), hits mostly activators | 2,300 compounds, 4% hits | AID 720506; note: nearly all actives have a fitted effect of over 70% in size
D2 ag-3: activates human D2 dopamine receptor in D3 counterscreen | shares compounds with D2 ag-2 | Potency, µM (doses to about 76.9 µM), most hits filed as activators | DiscoveRx PathHunter D2 beta-arrestin, luminescence, 90 min; response scale: percent relative to full dopamine signal | 2,300 compounds, 5.9% hits | AID 720507; note: nearly all actives have a fitted effect of over 70% in size
Large screens that a line does not name were inactive (follow-up assays come after a bar, where shown). This is a sample that favours compounds with a hit; in the whole collection about 2.4% have one here. Unless noted, calls come from the whole dose curve; as a rule, active = well fitted activation curve with a large enough effect; inconclusive = small, poorly fitted or top-dose-only effect; inactive = flat fitted curve, though single readings scatter.

COc1ccc(N(C(=O)c2cccc(C)c2)S(=O)(=O)c2ccc3c(c2)n(C)c(=O)n3C)cc1	none (no result: D2 PAM-1, D2 ag-1, D2 PAM-2, D2 antag)
OC(CSc1ccc(F)cc1)CN1CCN(c2ccccc2)CC1 (stereo not given)	D2 ag-1 inconclusive, D2 ag-2 79.6, D2 antag 75.8 | D3 arrestin ag inactive | D2 ag-3 inactive
CCCCn1c(/C=C/c2ccco2)nc2ccccc21	D2 ag-2 40, D2 antag 64 | D3 arrestin ag inactive | D2 ag-3 inactive
O=C(CN1CCN(c2ccccn2)CC1)Nc1ccccc1F	D2 ag-2 73.0, D2 antag 56.9 | D3 arrestin ag inactive | D2 ag-3 inactive
COc1ccccc1NC(=O)C(=O)NCC(c1cccnc1)N1CCc2ccccc2C1 (stereo not given)	none (no result: D2 PAM-1, D2 ag-1, D2 antag)
Cc1nn2c(N3CCOCC3)cc(C(C)(C)C)nc2c1-c1ccc(Cl)cc1	none
Nc1ccc(N2CCN(CCCCN3C(=O)C4CCCN4C3=O)CC2)cc1 (stereo not given)	D2 ag-2 63, D2 antag 42 | D3 arrestin ag inactive | D2 ag-3 inactive
O=C(/C=C/c1ccccc1Cl)N(c1ccccn1)C1CCCCC1	D2 ag-1 inconclusive, D2 ag-2 77, D2 antag 99 | D3 arrestin ag inactive | D2 ag-3 inconclusive
CC(OC(=O)/C=C/c1ccco1)C(=O)NC1CCCCC1C (stereo not given)	none | D3 arrestin ag inactive | D2 ag-3 inactive
O=C(CN1CCN(c2ccccc2)CC1)Nc1ccc2c(c1)OCCO2	D2 ag-2 56, D2 antag 45 | D3 arrestin ag inactive | D2 ag-3 inconclusive
COc1ccc(S(=O)(=O)N2CCC(n3c(C)nc4cccnc43)CC2)cc1Cl	none (no result: D2 PAM-1, D2 ag-1, D2 antag)
CC(C)c1ccc(S(=O)(=O)Nc2cc3c(cc2NCc2ccccc2)n(C)c(=O)n3C)cc1	none (no result: D2 PAM-1, D2 ag-1, D2 antag)
CCOc1ccc(CNC(=O)CCCn2c(=O)c3cccn3c3ccccc32)cc1	none (no result: D2 PAM-1, D2 ag-1, D2 antag)
Cc1ccc(S(=O)(=O)N2CCOCC2)cc1NC(=O)CNCC1CCCCC1	D2 ag-1 inconclusive, D2 ag-2 53, D2 antag 50 | D3 arrestin ag inconclusive | D2 ag-3 inconclusive
Cc1cc(C(=O)OC(C)C(=O)Nc2nc(-c3ccccc3)cs2)c(C)o1 (stereo not given)	none
CCOC(=O)c1noc2ncn(CC(=O)Nc3ccc(OC)c(Cl)c3)c(=O)c12	none (no result: D2 PAM-1, D2 ag-1, D2 antag)
O=C(CCN1CCN(c2ccccc2)CC1)Nc1ccccc1F	D2 ag-1 inconclusive, D2 ag-2 71, D2 antag 71 | D3 arrestin ag inconclusive | D2 ag-3 inactive
COc1ccc2nc(NC(=O)Nc3ccccc3)sc2c1	none
Cc1ccc(C)c(N(C)C(=O)C2CCN(c3ncnc4c3nc3n4CCCCC3)CC2)c1	none (no result: D2 PAM-1, D2 ag-1, D2 antag)
COc1ccc2ccccc2c1CN1CCN(C(=O)c2ccccc2)CC1	none
CN(C(=O)c1ccc2c(c1)N(Cc1ccccc1F)C(=O)c1ccccc1S2)C1CCCCC1	none (no result: D2 PAM-1, D2 ag-1, D2 antag)
CCN(CC)c1ccc(CN(C(=O)c2cc(=O)c3ccccc3o2)C2CCS(=O)(=O)C2)cc1 (stereo not given)	none (no result: D2 PAM-1, D2 ag-1, D2 antag)
Cc1ccc(/C=N/NC(=O)c2nn(C)cc2Cl)cc1	none
COc1ccc(-c2cn3c(n2)sc2cc(C(=O)NCCc4ccccc4)ccc23)cc1	none (no result: D2 PAM-1, D2 ag-1, D2 antag)
CC1=C(C#N)C2(O)C(=O)c3ccccc3C2(O)N1 (stereo not given)	none
CC(CCc1ccc(O)cc1)NCc1ccc(Br)cc1 (stereo not given)	D2 ag-2 39, D2 antag 32 | D3 arrestin ag inconclusive | D2 ag-3 inactive
CN(c1ccc(C(=O)N2CCN(Cc3ccccc3)CC2)cc1)S(=O)(=O)c1ccc(Cl)cc1	D2 ag-1 inconclusive, D2 ag-2 64.6, D2 antag 89.9 | D3 arrestin ag inactive | D2 ag-3 inconclusive
COc1ccccc1N1CCN(C(=O)c2nn(-c3ccc(C)cc3)c(=O)n(C)c2=O)CC1	none (no result: D2 PAM-1, D2 ag-1, D2 PAM-2, D2 antag)
Cc1[nH]c2ccccc2c1NC(=O)CN1CCN(C(=O)c2ccco2)CC1	D2 PAM-1 inconclusive, D2 ag-1 54, D2 ag-2 87, D2 antag 61 | D3 arrestin ag inactive | D2 ag-3 inconclusive
CC(Oc1ccc(Br)cc1)C(=O)NNC(=O)CCN1CCN(c2ccccc2)CC1 (stereo not given)	D2 ag-2 38, D2 antag 61 | D3 arrestin ag inactive | D2 ag-3 inconclusive
Cc1ccc(S(=O)(=O)N2CCOCC2)cc1NC(=O)CNCc1ccc(Cl)cc1Cl	none (no result: D2 PAM-2, D2 ag-2, D2 antag)
CCOc1ccc(-c2cn3c(n2)sc2cc(C(=O)NCCCc4ccccc4)ccc23)cc1	none (no result: D2 PAM-1, D2 ag-1, D2 antag)
COc1ccc(/C=N/Nc2nnc(C)n2N)cc1OC(C)=O	none | D3 arrestin ag inconclusive | D2 ag-3 inactive
Cc1ccccc1NC(=O)Cc1nc(COC(=O)CCc2ccccc2)cs1	none
Cc1cccc(OCCOCCn2c(-c3ccc(Cl)cc3)nc3ccccc3c2=O)c1C	none (no result: D2 PAM-1, D2 ag-1, D2 antag)
CCCN1C=CC(=CC=C(C#N)C#N)C=C1	none
COc1ccc2c(c1)[nH]c1c(=O)n(Cc3ccccn3)cnc12	none
O=C1C=C(O)CC(c2ccc(Cl)cc2)C1 (stereo not given)	none
O=C(CCN1CCN(c2ccccc2)CC1)NNC(=O)Cc1ccccc1Cl	D2 ag-2 81, D2 antag 48 | D3 arrestin ag inactive | D2 ag-3 inactive
Cc1cc(C)nc(N2CCC(C(=O)NCc3cccs3)CC2)n1	D2 ag-2 31 | D3 arrestin ag inactive | D2 ag-3 inactive
CCCS(=O)(=O)N1CCC(C(=O)NC2CCCCC2C)CC1 (stereo not given)	none | D3 arrestin ag inactive | D2 ag-3 inactive
COc1cccc(OC)c1OCCN1CCN(C(c2ccccc2)c2ccccc2)CC1	none
O=C(C[n+]1ccccc1)N/N=C/c1ccccc1F	none
OC(CNCCc1ccc(C(F)(F)F)cc1)COc1cccc2ccccc12 (stereo not given)	none | D3 arrestin ag inactive | D2 ag-3 inactive
N#Cc1nc(COc2ccccc2Cl)oc1NCc1ccc(F)cc1	none
CCN(Cc1ccccc1)C(=O)Cn1c(=O)n(-c2ccc(Cl)c(Cl)c2)c(=O)c2c(C)c(C(=O)N(C)C)sc21	none (no result: D2 PAM-1, D2 ag-1, D2 antag)
CCOC(=O)Nc1sc2c(c1C#N)CCCC2	none
CCC(C)N(NC(C)=O)c1nc(Cl)nc(NC(C)(C)C)n1 (stereo not given)	D2 ag-2 80 | D3 arrestin ag inactive | D2 ag-3 inactive
